TDP1 cell noCPT – qHTS for Inhibitors of human tyrosyl-DNA phosphodiesterase 1 (TDP1): qHTS in cells in absence of CPT; Potency, µM (top dose mostly 46.2 µM), inactives show top-dose activity change, negative = growth inhibition, usual class: inhibitors; actives 15% (n = 420,000); DT40 Tdp1-/- hTDP1 cells, no CPT, ATP luminescence, 48 h; note: potency is the fitted concentration of half-maximal effect; nearly all actives have a fitted effect of over 55% in size
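DT40 Tdp1-/-;hTDP1 cells, no CPT (DMSO vehicle only), 400 cells/well; compounds pin-transferred; ≥48 hr, 37 °C; CellTiter-Glo 30 min RT dark, luminescence read.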
TDP1 cell CPT – qHTS for Inhibitors of human tyrosyl-DNA phosphodiesterase 1 (TDP1): qHTS in cells in presence of CPT. Potency, µM (titrated, usually from 46.2 µM), inactives show at the top dose activity change, negative = growth inhibition, hits mostly inhibitors. actives 12% (n = 420,000). AID 686979, 2013. chicken DT40 Tdp1-/-;hTDP1 cells + 20 nM CPT, ATP luminescence, 48 h; note: potency is the fitted concentration of half-maximal effect; nearly all actives have a fitted effect of over 55% in size
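Chicken DT40 Tdp1-/- cells stably complemented with human TDP1 were seeded at 400 cells/well in medium containing 20 nM camptothecin, exposed to pin-transferred compounds, and grown at 37 °C for at least 48 hr. Viability was read as ATP luminescence.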
IL-1B inflam inh – qHTS for Inhibitors of Inflammasome Signaling: IL-1-beta AlphaLISA Primary Screen. THP-1 LPS/ATP IL-1B secretion, AlphaLISA, 16 h; stronger effect = lower value. activity change, % at 57.5 µM. actives 4.7% (n = 360,000). AID 743279, 2014; in the data active = activity change below about -50%; inconclusive = mostly about -30% to -49%
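Secreted IL-1B measured by AlphaLISA bead assay after 16 h compound exposure of THP-1 cells; compounds (final up to 57.5 uM) added 1 h before LPS (250 ng/mL) and ATP (1.25 mM) stimulation; lower signal means less secretion.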
ELG1 repair inh – qHTS screen for small molecules that inhibit ELG1-dependent DNA repair in human embryonic kidney (HEK293T) cells expressing luciferase-tagged ELG1 | HEK293T ELG1-luciferase reporter, luminescence, 16 h; DNA damage induced by 5-fluorouridine | Potency, µM (doses to about 46.1 µM), for inactives: at the highest dose activity change, negative = inhibition, most hits filed as inhibitors | actives 2.3% (n = 330,000); note: potency is the fitted concentration of half-maximal effect; nearly all actives have a fitted effect of over 55% in size
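5-Fluorouridine DNA damage + compound/DMSO, 2,000 cells/well, 16 h, 37 °C/5% CO2. ONE-Glo, 30 min RT, luminescence. Readout = decrease in reporter signal.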
HT1080-NT tox – qHTS for induction of synthetic lethality in tumor cells producing 2HG: qHTS for the HT-1080-NT fibrosarcoma cell line; actives 1.6% (n = 360,000); AID 686970, 2013; Potency, µM (doses to about 46.1 µM), for inactives: at the highest dose activity, negative = less viability, hits mostly cytotoxic; HT-1080-NT fibrosarcoma viability, CellTiter-Glo ATP luminescence, 48 h;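 note: NT is the 2HG producing partner of a matched IDH1 knockdown line; potency is the fitted concentration of half-maximal effect; 0% = DMSO-treated cells and -100% = media-only wells without cells; nearly all actives have a fitted effect of over 55% in size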
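Luminescent CellTiter-Glo readout after 48 hours of compound exposure at 37 degrees C defined viability of HT-1080-NT cells. Activity was normalized to DMSO wells and cell-free media wells; concentration-response curves were fitted and assigned curve classes.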
HT1080 IDH1KD tx – qHTS for induction of synthetic lethality in tumor cells producing 2HG: qHTS for the HT-1080-IDH1KD cell line; actives 2% (n = 360,000); Potency, µM (top dose mostly 46.1 µM), for inactives: top-dose activity, negative = toxicity, actives largely listed as cytotoxic; HT-1080 IDH1 knockdown viability, ATP luminescence, 48 h; AID 686971, 2013;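 note: potency is the fitted concentration of half-maximal effect; 0% = DMSO wells and -100% = cell-free medium wells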
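Assay cells: HT-1080 with IDH1 knockdown, 750 per well, RPMI/5% FBS. Exposure: 48 h at 37 °C following 2 h pre-incubation. Read: CellTiter-Glo luminescence; fitted concentration-response, curve class assigned.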
Starred values were filed as active, the others as inactive; i = inactive; ? = inconclusive; . = no result given; [ ] = another dose, or the depositor's remark. In the library only some 19% were active in any assay of this set; here they are far more common. Unless noted, calls come from the whole dose curve; as a rule, active = well fitted curve in the direction sought with a large enough effect; inconclusive = small, poorly fitted or top-dose-only effect, or another doubt; inactive = no such curve, though single readings can be large; an effect the other way counts as inactive or inconclusive. Unless noted, % is set by controls: 0 for no effect and ±100 for the full control effect.

SMILES | TDP1 cell noCPT | TDP1 cell CPT | IL-1B inflam inh | ELG1 repair inh | HT1080-NT tox | HT1080 IDH1KD tx
CC(C)C(=O)N1c2nc(C(C)C)nn2C2(CCCCC2)[C@@H]2CCCC[C@@H]21 | 4.6µM* | 6.5µM* | . | . | . | .
OCC1(Cc2ccccc2)CCCN(Cc2cnn(-c3ccccc3)c2)C1 (stereo not given) | ? | ? | ? | -7% | -13% | -20%
O=C(NC1CCCCC1)C(c1ccccc1F)N(Cc1ccco1)C(=O)Cn1nnc2ccccc21 (stereo not given) | 18µM* | ? | -7 | -19% | -8% | -1%
CCn1cc(CNC(=O)c2ccc3nc(Cc4ccccc4F)oc3c2)cn1 | 12µM* | 12µM* | ? | 4% | -25% | -13%
CCOc1cc2c(C#N)c(N3CCNCC3)nc(N)c2c(N)n1 | -15% | -4% | -2 | 7% | -13% | -15%
CC(=O)c1c(C)nc2ccccn12 | 8% | -13% | -5 | 7% | 15% | 2%
C=C1CC[C@@]23CC[C@]4(C)[C@@](OC2=O)([C@@H]3C1)[C@H]1O[C@H]1C1[C@@]2(C)CC[C@H](O)C(C)(C)C2CC[C@]14C (stereo not given in full) | ? | -22% | 41 | 1% | 18% | 0%
C/C(=N\Nc1nc(C(=O)O)cs1)c1ccccc1 | -23% | 3% | -4 | ? | -2% | -1%
Cc1cc(Nc2ccc(Cl)cc2)n2cnnc2n1 | -21% | 2% | . | . | . | .
CC1CCCN(CC(=O)Nc2cc(S(=O)(=O)N3CCOCC3)ccc2N2CCCC2)C1 (stereo not given) | ? | -19% | -13 | 10% | 2% | 5%
CC(=O)N1Cc2cc(C(=O)NCC(F)(F)F)nc(-c3cccc(-c4cccnc4)c3)c2[C@@H]1CCO | 5.8µM* | 6.5µM* | 72 | . | ? | 6.5µM*
C=CCN1C(=O)c2ccc(C(=O)OCC(=O)N(CC)c3c(N)n(Cc4ccccc4)c(=O)[nH]c3=O)cc2C1=O | 25% | -3% | -4 | . | -2%[9.24 µM] | -2%
COc1ccc2c(C)c(CC(=O)NCc3ccc(C)cc3)c(=O)oc2c1OC | -23% | 0% | . | . | . | .
CCOC(=O)c1c(NC(=O)C2=C(C)NC(=S)NC2c2ccc(CC)cc2)sc(C)c1C (stereo not given) | . | . | . | 6.5µM* | . | .
Cc1[nH]n(-c2cccc3ccccc23)c(=O)c1/C=N/NC(=O)c1cccc([N+](=O)[O-])c1 | 1.3µM* | 2.1µM* | 32 | ? | ? | ?
O=C(c1ccccc1Cl)N1CCN(CCc2ccccn2)CC1 | -24% | -20% | . | . | . | .
CCOc1ccccc1C(=O)NN1C(=O)CCC1=O | 18µM* | ? | 54 | 4% | 0% | 8%
Cc1ccc(C(=O)Nc2c(C)cc(C)c3cccnc23)cc1 | 16µM* | ? | 7 | -1% | 5% | -5%
COc1ccc(C(=O)N2CCN(c3ccc([N+](=O)[O-])c(NCCc4ccc(OC)c(OC)c4)c3)CC2)cc1 | 2.6µM* | 4.1µM* | ? | ? | 1.2µM* | ?
Cc1noc(C)c1S(=O)(=O)N(CC(=O)NC1CCC(C)CC1)c1ccc(C(C)C)cc1 (stereo not given) | -12% | ? | 0 | 12% | 5% | 6%
CCCN(Cc1ccccc1)C(=S)Nc1cccc(C(F)(F)F)c1 | ? | ? | -2 | -7% | -25% | -19%
COc1ccc(N(C(=O)c2ccn[nH]2)C(C(=O)NC2CCCC2)c2ccc(F)cc2)cc1 (stereo not given) | -18% | -24% | -15 | 1% | 0% | 6%
NS(=O)(=O)c1cccc(NC(=O)COc2ncnc3c2cnn3-c2ccccc2)c1 | 6% | 0% | 26 | -11% | -18% | -18%
O=C(C1CCC1)N1CCc2cc(S(=O)(=O)NCCCN3CCCCC3)ccc21 | -8% | -11% | 3 | 18% | -16% | 3%
Cc1cc(-n2c(C)cc(C(=O)CSc3nnc4sc5ccccc5n34)c2C)no1 | ? | 16µM* | 25 | 6% | 11% | -6%
SMILES | TDP1 cell noCPT | TDP1 cell CPT | IL-1B inflam inh | ELG1 repair inh | HT1080-NT tox | HT1080 IDH1KD tx
OCC1(CCOc2ccccc2)CCN(C2Cc3ccccc3C2)CC1 | -6% | ? | ? | 4% | -7% | -8%
Cc1nc(-c2cccnc2)sc1C(=O)Nc1cccc(C(F)(F)F)c1 | 18µM* | ? | 10 | ? | 10% | 18%
O=C1Nc2cc3c(cc2C1=O)sc1ccccc13 | 29µM* | 21µM* | . | -18% | -1% | -6%
CC(C)CCn1c(NCCc2ccccc2)nc2c1c(=O)n(C)c(=O)n2C | 21µM* | 13µM* | -29 | ? | -30% | ?
O=C(Nc1cccc(Cl)c1)Nc1nc(-c2ccc(Cl)cc2)cs1 | 16µM* | 12µM* | -2 | -3% | -15% | -18%
CCN(CC)CCN(C(=O)c1cc2ccccc2cc1OC)c1nc2ccc(OC)cc2s1 | 18µM* | ? | ? | -4% | ? | ?
COCCn1c(SCC(=O)N(C)c2c(N)n(Cc3ccccc3)c(=O)[nH]c2=O)nnc1-c1cccc(C)c1 | 5% | 10% | 22 | 14% | 3% | -1%
O=C(NCCN1C(=O)S/C(=C\c2ccc(F)cc2)C1=O)C1CCN(S(=O)(=O)c2cccs2)CC1 | 10µM* | 12µM* | 19 | 3% | 4% | 15%
COc1ccc(S(=O)(=O)N2CCOCC2)cc1NC(=O)Cc1ccsc1 | -5% | 1% | 20 | 2% | 11% | 16%
CCSc1ccc([C@@H]2[C@@H]3C(=O)N(CC)C(=O)[C@@H]3[C@]3(C(=O)OC)CCCN23)cc1 | 23µM* | ? | 16 | 15% | -1% | 12%
CC(=O)Nc1cncc(-c2ccccc2F)n1 | -17% | -14% | 7 | . | 26% | 22%
CC(Nc1nc(N2CCCCC2)nc2ccccc12)c1ccccc1 (stereo not given) | 23µM* | ? | ? | ? | ? | ?
O=C(NCC(=O)N1CCN(C(c2ccccc2)c2ccccc2)CC1)c1ccccc1F | 29µM* | ? | -52* | ? | -14% | -1%
COc1ccccc1NC(=O)Nc1nc(CC(=O)NC2CCCC2)cs1 | 16µM* | ? | -8 | 9% | 7% | -3%
Cc1cc(NC(=S)N(Cc2ccc(Cl)cc2)Cc2ccc(C(=O)O)cc2)ccc1Cl | 6% | 0% | 0 | 0% | -9% | -9%
CCCCNC(=O)C(C)N(CCN(C)C)C(=O)CCCN1C(=O)NC(c2ccc([N+](=O)[O-])cc2)C(C(=O)OCc2ccccc2)=C1C (stereo not given) | 23µM* | 18µM* | -79* | -3% | ? | ?

Screening results from PubChem BioAssay.
